This note sets out measurements from the supplement of paper PMC4840960.

Where a name gives a salt, the structure may show the parent alone. ± gives the standard deviation of the averaged measurements. Where only a bound is given, the exact number is not on record here.

Experiment [1] deals with E18 rat cortical neuron-glia co-culture. The experiment is described as follows: fiber score / MBP score (myelination specific beyond OL differentiation) (ratio); higher = more myelination-specific MBP alignment. The note with it: 1 µM; treatment time: 8 days (DIV5-DIV13). Summed up:
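The measure is the ratio of fiber score to MBP score, where fiber score is continuous MBP fiber length per Olig2+ nucleus and MBP score is thresholded MBP area × intensity per Olig2+ nucleus. Primary E18 rat cortical co-cultures received library compounds at 1 or 5 µM in myelination medium from DIV5 to DIV13, then were fixed in 4 % paraformaldehyde and stained for MBP, Olig2 and DAPI before analysis of four 10X fields per well in duplicate wells.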

For experiment [2] the test system is unchanged. The experiment is described as follows: myelination (MBP fiber length per Olig2+ nucleus), % of 1 µM DAPT response (DMSO = 0) (% of DAPT); higher = more myelination, active = 50 or more. Particulars: treatment time: 8 days (DIV5-DIV13). The essentials:
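The myelination value was the continuous straight MBP fiber length per Olig2+ nucleus, scaled between 0.1 % DMSO (0) and a 1 µM positive control (100). It was measured in primary E18 rat cortical co-cultures treated with library compounds at 1 or 5 µM in myelination medium from DIV5 through DIV13. Cells were fixed in 4 % paraformaldehyde and stained for MBP, Olig2 and DAPI, and four 10X fields per well were imaged in duplicate wells.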

Regarding `CN(C/C=C/C#CC(C)(C)C)Cc1cccc2ccccc12` [Terbinafine], in experiment [1], the “fiber score / MBP score” value turned out to be 0.788. Besides, the myelination in experiment [2] (1 µM) was -6.59 (inactive).

As for `c1ccc(CC2=NCCN2)cc1` [Tolazoline], the “fiber score / MBP score” value in experiment [1] amounted to 0.396. For the same compound, in experiment [2] (1 µM), the myelination is -13.6 (inactive).

On to `NNCCc1ccccc1` [Phenelzine], for which the “fiber score / MBP score” value in experiment [1] amounted to 0.849 ± 0.21. Also, in experiment [2] (1 µM), the myelination is -25.5 (inactive).

Consider `CC(C)(O)c1ccccc1CC[C@@H](SCC1(CC(=O)O)CC1)c1cccc(/C=C/c2ccc3ccc(Cl)cc3n2)c1` [Montelukast], for which the “fiber score / MBP score” value in experiment [1] was 0.64. The myelination in experiment [2] (1 µM) was -10.2 (inactive).

On to `CC1(C)O[C@@H]2C[C@H]3[C@@H]4CCC5=CC(=O)C=C[C@]5(C)[C@@]4(F)[C@@H](O)C[C@]3(C)[C@]2(C(=O)CO)O1` [Azmacort], for which, in experiment [1], the “fiber score / MBP score” value turned out to be 0.687. Further, in experiment [2] (1 µM), the myelination was -5.49 (inactive).

Turning to `CC#C[C@]1(O)CC[C@H]2[C@@H]3CCC4=CC(=O)CCC4=C3[C@@H](c3ccc(N(C)C)cc3)C[C@@]21C` [Mifepristone], in experiment [1], the “fiber score / MBP score” value was 0.755. Moreover, the myelination in experiment [2] (1 µM) was -23 (inactive).

For the compound `CC(C)(C)NC(=O)[C@@H]1C[C@@H]2CCCC[C@@H]2CN1C[C@@H](O)[C@H](Cc1ccccc1)NC(=O)[C@H](CC(N)=O)NC(=O)c1ccc2ccccc2n1` [Saquinavir], the “fiber score / MBP score” value in experiment [1] is 0.889. The myelination is 3.19 (inactive) in experiment [2] (1 µM) and < -37.3 (inactive) in experiment [2] (5 µM).

With `O=C(NCC1CCCCN1)c1cc(OCC(F)(F)F)ccc1OCC(F)(F)F` (centres undefined) [Flecainide], the myelination in experiment [2] (5 µM) is < -49.1 (inactive).

Regarding `CC=CC(=O)N(CC)c1ccccc1C` [Crotamiton], in experiment [1], the “fiber score / MBP score” value is 0.609. For the same compound, the myelination in experiment [2] (1 µM) was -16.8 (inactive).

Take `C[C@@H]1CN(CCCn2c3ccccc3c3ccccc32)C[C@H](C)N1` [Rimcazole]: in experiment [1], the “fiber score / MBP score” value was found to be 0.507. In addition, the myelination is -12.2 (inactive) in experiment [2] (1 µM) and < -33.5 (inactive) in experiment [2] (5 µM).

`CCCCc1nc(Cl)c(CO)n1Cc1ccc(-c2ccccc2-c2nnn[nH]2)cc1` [Losartan]: the “fiber score / MBP score” value in experiment [1] came to 0.8. Moreover, the myelination in experiment [2] (1 µM) was -14.1 (inactive).

As to `CN1[C@@H]2CC[C@H]1C[C@@H](OC(c1ccccc1)c1ccccc1)C2` [Benzatropine], in experiment [2] (1 µM), the myelination was < -84.9 (inactive).

`CN(CCOc1ccc(CC2SC(=O)NC2=O)cc1)c1ccccn1` (centres undefined) [Rosiglitazone maleate]: the “fiber score / MBP score” value in experiment [1] was found to be 0.752 ± 0.037. Further, in experiment [2] (1 µM), the myelination is -26.2 (inactive).

On to `CCOC(=O)C1=C(C)NC(C)=C(C(=O)OCC)C1c1ccccc1/C=C/C(=O)OC(C)(C)C` [Lacidipine], for which the “fiber score / MBP score” value in experiment [1] is 0.575. Besides, the myelination in experiment [2] (1 µM) was -18.6 (inactive).

Turning to `CCOC(=O)C1=C(COCCN)NC(C)=C(C(=O)OC)C1c1ccccc1Cl` (centres undefined) [Amlodipine], the “fiber score / MBP score” value in experiment [1] amounted to 0.613. Moreover, the myelination in experiment [2] (1 µM) is -4.57 (inactive).

Turning to `COC1=C(OC)C(=O)C(CCCCCCCCCCO)=C(C)C1=O` [Idebenone], the “fiber score / MBP score” value in experiment [1] came out at 0.848. In addition, in experiment [2] (1 µM), the myelination was -12.8 (inactive).

`Oc1c(Cl)cc(Cl)c2cccnc12` [Chloroxine]: the “fiber score / MBP score” value in experiment [1] is 2.26. The myelination in experiment [2] (1 µM) was -4.18 (inactive).

`CC[C@H]1OC(=O)[C@H](C)[C@@H](O[C@H]2C[C@@](C)(OC)[C@@H](O)[C@H](C)O2)[C@H](C)[C@@H](O[C@@H]2O[C@H](C)C[C@H](N(C)C)[C@H]2O)[C@](C)(O)C[C@@H](C)C(=O)[C@H](C)[C@@H](O)[C@]1(C)O` [Erythromycin]: the “fiber score / MBP score” value in experiment [1] amounted to 0.767. Further, in experiment [2] (1 µM), the myelination was -11.1 (inactive).

Regarding `CSc1ccc2c(c1)N(CCC1CCCCN1C)c1ccccc1S2` (centres undefined) [Thioridazine], the “fiber score / MBP score” value in experiment [1] stood at 0.479. The myelination in experiment [2] (1 µM) was -11.4 (inactive); in experiment [2] (5 µM) it was < -29.5 (inactive).

In the case of `Nc1nc(O)c2ncn(CCC(CO)CO)c2n1` [Penciclovir], in experiment [1], the “fiber score / MBP score” value worked out at 0.784. For the same compound, the myelination was 3 (inactive) in experiment [2] (1 µM) and < -37.3 (inactive) in experiment [2] (5 µM).

Consider `CC/C(=C(\c1ccccc1)c1ccc(OCCN(C)C)cc1)c1ccccc1` [Tamoxifen], for which the “fiber score / MBP score” value in experiment [1] was 0.507. Moreover, the myelination in experiment [2] (1 µM) was -18.7 (inactive).

As to `CN(CCCN1c2ccccc2CCc2ccccc21)CC(=O)c1ccc(Cl)cc1` [Lofepramine], the “fiber score / MBP score” value in experiment [1] was 0.564. Moreover, in experiment [2] (1 µM), the myelination was -18.3 (inactive).

`Cc1c2oc3c(C)ccc(C(=O)N[C@@H]4C(=O)N[C@H](C(C)C)C(=O)N5CCC[C@H]5C(=O)N(C)CC(=O)N(C)[C@@H](C(C)C)C(=O)O[C@@H]4C)c3nc-2c(C(=O)N[C@@H]2C(=O)N[C@H](C(C)C)C(=O)N3CCC[C@H]3C(=O)N(C)CC(=O)N(C)[C@@H](C(C)C)C(=O)O[C@@H]2C)c(N)c1=O` [Dactinomycin]: the myelination in experiment [2] (1 µM) and in experiment [2] (5 µM) was < -33.5 (inactive) in each case.

`COC(=O)C1=C(C)NC(C)=C(C(=O)OCC(C)C)C1c1ccccc1[N+](=O)[O-]` (centres undefined) [Nisoldipine]: the “fiber score / MBP score” value in experiment [1] turned out to be 0.773. The myelination in experiment [2] (1 µM) was -11.1 (inactive).

As to `O=c1[nH]cc(F)c(=O)[nH]1` [5-Fluorouracil], the “fiber score / MBP score” value in experiment [1] was 1.24. Besides, in experiment [2] (1 µM), the myelination was determined as 174.

In the case of `O=c1c(O[C@@H]2O[C@H](CO)[C@H](O)[C@H](O)[C@H]2O)c(-c2ccc(O)c(O)c2)oc2cc(O)cc(O)c12` [Hyperoside], the “fiber score / MBP score” value in experiment [1] amounted to 0.853. For the same compound, the myelination in experiment [2] (1 µM) is -69.1 (inactive).
